# Laboratory results published in the supplement of paper PMC4466140.
# Target: AgAbp1
# Experiment: SPOT peptide array binding signal intensity (averaged, normalized) (arbitrary units (background-subtracted, floor 0; scale differs between SH3 domains)); higher = stronger binding of the SH3 domain to the peptide
# In short: (§1)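 E. coli BL21(DE3) was used to express GST-fused SH3 domains from four yeast species, which were then purified on glutathione Sepharose. These were incubated at 10 μg/ml in TBS-based blocking buffer overnight at 4°C on cellulose membranes carrying synthetic 15-mer peptides, in which cysteines were replaced by serines. Binding signal is the replicate average of normalized, background-subtracted spot intensity, in arbitrary units that differ between domains.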
row,Binder,SPOT peptide array binding signal intensity
1,TSIEIPKRSPLRFTS,9

# Target: AgBbc1
# Experiment: as above
# In short: as §1
row,Binder,SPOT peptide array binding signal intensity
1,TSIEIPKRSPLRFTS,41.5

# Target: AgBem1-D1
# Experiment: as above
# In short: as §1
row,Binder,SPOT peptide array binding signal intensity
1,TSIEIPKRSPLRFTS,9

# Target: AgBzz1-D1
# Experiment: as above
# In short: as §1
row,Binder,SPOT peptide array binding signal intensity
1,TSIEIPKRSPLRFTS,27

# Target: AgBzz1-D2
# Experiment: as above
# In short: as §1
row,Binder,SPOT peptide array binding signal intensity
1,TSIEIPKRSPLRFTS,16

# Target: AgCyk3
# Experiment: as above
# In short: as §1
row,Binder,SPOT peptide array binding signal intensity
1,TSIEIPKRSPLRFTS,1.5

# Target: AgFus1
# Experiment: as above
# In short: as §1
row,Binder,SPOT peptide array binding signal intensity
1,TSIEIPKRSPLRFTS,≤ 0

# Target: AgHof1
# Experiment: as above
# In short: as §1
row,Binder,SPOT peptide array binding signal intensity
1,TSIEIPKRSPLRFTS,6.5

# Target: AgHse1
# Experiment: as above
# In short: as §1
row,Binder,SPOT peptide array binding signal intensity
1,TSIEIPKRSPLRFTS,≤ 0

# Target: AgLsb1
# Experiment: as above
# In short: as §1
row,Binder,SPOT peptide array binding signal intensity
1,TSIEIPKRSPLRFTS,≤ 0

# Target: AgLsb4
# Experiment: as above
# In short: as §1
row,Binder,SPOT peptide array binding signal intensity
1,TSIEIPKRSPLRFTS,16.5

# Target: AgMyo5
# Experiment: as above
# In short: as §1
row,Binder,SPOT peptide array binding signal intensity
1,TSIEIPKRSPLRFTS,2

# Target: AgNbp2
# Experiment: as above
# In short: as §1
row,Binder,SPOT peptide array binding signal intensity
1,TSIEIPKRSPLRFTS,10.5

# Target: AgRvs167
# Experiment: as above
# In short: as §1
row,Binder,SPOT peptide array binding signal intensity
1,TSIEIPKRSPLRFTS,2.33

# Target: AgSho1
# Experiment: as above
# In short: as §1
row,Binder,SPOT peptide array binding signal intensity
1,TSIEIPKRSPLRFTS,≤ 0

# Target: AgSla1-D1-D2
# Experiment: as above
# In short: as §1
row,Binder,SPOT peptide array binding signal intensity
1,TSIEIPKRSPLRFTS,≤ 0

# Target: AgSla1-D3
# Experiment: as above
# In short: as §1
row,Binder,SPOT peptide array binding signal intensity
1,TSIEIPKRSPLRFTS,≤ 0

# Target: CaAbp1-D1
# Experiment: as above
# In short: as §1
row,Binder,SPOT peptide array binding signal intensity
1,TSIEIPKRSPLRFTS,272

# Target: CaAbp1-D2
# Experiment: as above
# In short: as §1
row,Binder,SPOT peptide array binding signal intensity
1,TSIEIPKRSPLRFTS,81

# Target: CaBbc1
# Experiment: as above
# In short: as §1
row,Binder,SPOT peptide array binding signal intensity
1,TSIEIPKRSPLRFTS,484

# Target: CaBem1-D1
# Experiment: as above
# In short: as §1
row,Binder,SPOT peptide array binding signal intensity
1,TSIEIPKRSPLRFTS,12

# Target: CaBzz1-D1
# Experiment: as above
# In short: as §1
row,Binder,SPOT peptide array binding signal intensity
1,TSIEIPKRSPLRFTS,41

# Target: CaBzz1-D2
# Experiment: as above
# In short: as §1
row,Binder,SPOT peptide array binding signal intensity
1,TSIEIPKRSPLRFTS,20

# Target: CaCyk3
# Experiment: as above
# In short: as §1
row,Binder,SPOT peptide array binding signal intensity
1,TSIEIPKRSPLRFTS,58.5

# Target: CaFus1
# Experiment: as above
# In short: as §1
row,Binder,SPOT peptide array binding signal intensity
1,TSIEIPKRSPLRFTS,42

# Target: CaHof1
# Experiment: as above
# In short: as §1
row,Binder,SPOT peptide array binding signal intensity
1,TSIEIPKRSPLRFTS,≤ 0

# Target: CaHse1
# Experiment: as above
# In short: as §1
row,Binder,SPOT peptide array binding signal intensity
1,TSIEIPKRSPLRFTS,≤ 0

# Target: CaLsb1
# Experiment: as above
# In short: as §1
row,Binder,SPOT peptide array binding signal intensity
1,TSIEIPKRSPLRFTS,≤ 0

# Target: CaLsb4
# Experiment: as above
# In short: as §1
row,Binder,SPOT peptide array binding signal intensity
1,TSIEIPKRSPLRFTS,27

# Target: CaMyo5
# Experiment: as above
# In short: as §1
row,Binder,SPOT peptide array binding signal intensity
1,TSIEIPKRSPLRFTS,3

# Target: CaNbp2
# Experiment: as above
# In short: as §1
row,Binder,SPOT peptide array binding signal intensity
1,TSIEIPKRSPLRFTS,61

# Target: CaRvs167
# Experiment: as above
# In short: as §1
row,Binder,SPOT peptide array binding signal intensity
1,TSIEIPKRSPLRFTS,2

# Target: CaRvs167-3
# Experiment: as above
# In short: as §1
row,Binder,SPOT peptide array binding signal intensity
1,TSIEIPKRSPLRFTS,≤ 0

# Target: CaSho1
# Experiment: as above
# In short: as §1
row,Binder,SPOT peptide array binding signal intensity
1,TSIEIPKRSPLRFTS,6

# Target: CaSla1-D1-D2
# Experiment: as above
# In short: as §1
row,Binder,SPOT peptide array binding signal intensity
1,TSIEIPKRSPLRFTS,83

# Target: CaSla1-D3
# Experiment: as above
# In short: as §1
row,Binder,SPOT peptide array binding signal intensity
1,TSIEIPKRSPLRFTS,≤ 0

# Target: ScAbp1
# Experiment: as above
# In short: as §1
row,Binder,SPOT peptide array binding signal intensity
1,TSIEIPKRSPLRFTS,21

# Target: ScBbc1
# Experiment: as above
# In short: as §1
row,Binder,SPOT peptide array binding signal intensity
1,TSIEIPKRSPLRFTS,5

# Target: ScBem1-D1
# Experiment: as above
# In short: as §1
row,Binder,SPOT peptide array binding signal intensity
1,TSIEIPKRSPLRFTS,≤ 0

# Target: ScBzz1-D1
# Experiment: as above
# In short: as §1
row,Binder,SPOT peptide array binding signal intensity
1,TSIEIPKRSPLRFTS,4.5

# Target: ScBzz1-D2
# Experiment: as above
# In short: as §1
row,Binder,SPOT peptide array binding signal intensity
1,TSIEIPKRSPLRFTS,1

# Target: ScCyk3
# Experiment: as above
# In short: as §1
row,Binder,SPOT peptide array binding signal intensity
1,TSIEIPKRSPLRFTS,3

# Target: ScFus1
# Experiment: as above
# In short: as §1
row,Binder,SPOT peptide array binding signal intensity
1,TSIEIPKRSPLRFTS,≤ 0

# Target: ScHof1
# Experiment: as above
# In short: as §1
row,Binder,SPOT peptide array binding signal intensity
1,TSIEIPKRSPLRFTS,0.5

# Target: ScHse1
# Experiment: as above
# In short: as §1
row,Binder,SPOT peptide array binding signal intensity
1,TSIEIPKRSPLRFTS,20.5

# Target: ScLsb1
# Experiment: as above
# In short: as §1
row,Binder,SPOT peptide array binding signal intensity
1,TSIEIPKRSPLRFTS,≤ 0

# Target: ScLsb2
# Experiment: as above
# In short: as §1
row,Binder,SPOT peptide array binding signal intensity
1,TSIEIPKRSPLRFTS,≤ 0

# Target: ScLsb3
# Experiment: as above
# In short: as §1
row,Binder,SPOT peptide array binding signal intensity
1,TSIEIPKRSPLRFTS,252

# Target: ScLsb4
# Experiment: as above
# In short: as §1
row,Binder,SPOT peptide array binding signal intensity
1,TSIEIPKRSPLRFTS,≤ 0

# Target: ScMyo3
# Experiment: as above
# In short: as §1
row,Binder,SPOT peptide array binding signal intensity
1,TSIEIPKRSPLRFTS,11.5

# Target: ScMyo5
# Experiment: as above
# In short: as §1
row,Binder,SPOT peptide array binding signal intensity
1,TSIEIPKRSPLRFTS,2

# Target: ScNbp2
# Experiment: as above
# In short: as §1
row,Binder,SPOT peptide array binding signal intensity
1,TSIEIPKRSPLRFTS,2

# Target: ScPex13
# Experiment: as above
# In short: as §1
row,Binder,SPOT peptide array binding signal intensity
1,TSIEIPKRSPLRFTS,2

# Target: ScRvs167
# Experiment: as above
# In short: as §1
row,Binder,SPOT peptide array binding signal intensity
1,TSIEIPKRSPLRFTS,101

# Target: ScSho1
# Experiment: as above
# In short: as §1
row,Binder,SPOT peptide array binding signal intensity
1,TSIEIPKRSPLRFTS,0.5

# Target: ScSla1-D1-D2
# Experiment: as above
# In short: as §1
row,Binder,SPOT peptide array binding signal intensity
1,TSIEIPKRSPLRFTS,≤ 0

# Target: ScSla1-D3
# Experiment: as above
# In short: as §1
row,Binder,SPOT peptide array binding signal intensity
1,TSIEIPKRSPLRFTS,30.2

# Target: SpAbp1-D1
# Experiment: as above
# In short: as §1
row,Binder,SPOT peptide array binding signal intensity
1,TSIEIPKRSPLRFTS,206

# Target: SpBbc1
# Experiment: as above
# In short: as §1
row,Binder,SPOT peptide array binding signal intensity
1,TSIEIPKRSPLRFTS,≤ 0

# Target: SpBzz1-D1
# Experiment: as above
# In short: as §1
row,Binder,SPOT peptide array binding signal intensity
1,TSIEIPKRSPLRFTS,162

# Target: SpBzz1-D2
# Experiment: as above
# In short: as §1
row,Binder,SPOT peptide array binding signal intensity
1,TSIEIPKRSPLRFTS,≤ 0

# Target: SpCyk3
# Experiment: as above
# In short: as §1
row,Binder,SPOT peptide array binding signal intensity
1,TSIEIPKRSPLRFTS,2

# Target: SpHof1
# Experiment: as above
# In short: as §1
row,Binder,SPOT peptide array binding signal intensity
1,TSIEIPKRSPLRFTS,73

# Target: SpHof1-2
# Experiment: as above
# In short: as §1
row,Binder,SPOT peptide array binding signal intensity
1,TSIEIPKRSPLRFTS,8.75

# Target: SpHof1-3
# Experiment: as above
# In short: as §1
row,Binder,SPOT peptide array binding signal intensity
1,TSIEIPKRSPLRFTS,25.5

# Target: SpHse1
# Experiment: as above
# In short: as §1
row,Binder,SPOT peptide array binding signal intensity
1,TSIEIPKRSPLRFTS,76.8

# Target: SpLsb1
# Experiment: as above
# In short: as §1
row,Binder,SPOT peptide array binding signal intensity
1,TSIEIPKRSPLRFTS,≤ 0

# Target: SpLsb4
# Experiment: as above
# In short: as §1
row,Binder,SPOT peptide array binding signal intensity
1,TSIEIPKRSPLRFTS,376

# Target: SpMyo1
# Experiment: as above
# In short: as §1
row,Binder,SPOT peptide array binding signal intensity
1,TSIEIPKRSPLRFTS,12.5

# Target: SpNbp2
# Experiment: as above
# In short: as §1
row,Binder,SPOT peptide array binding signal intensity
1,TSIEIPKRSPLRFTS,≤ 0

# Target: SpPex13
# Experiment: as above
# In short: as §1
row,Binder,SPOT peptide array binding signal intensity
1,TSIEIPKRSPLRFTS,≤ 0

# Target: SpRvs167
# Experiment: as above
# In short: as §1
row,Binder,SPOT peptide array binding signal intensity
1,TSIEIPKRSPLRFTS,94

# Target: SpSla1-D1-D2
# Experiment: as above
# In short: as §1
row,Binder,SPOT peptide array binding signal intensity
1,TSIEIPKRSPLRFTS,1

# Target: SpSla1-D3
# Experiment: as above
# In short: as §1
row,Binder,SPOT peptide array binding signal intensity
1,TSIEIPKRSPLRFTS,≤ 0
